Assay outcomes (PubChem)
TRHR ag: activates the human TRH receptor; TRHR cells, calcium flux fluo-8, FDSS agonist mode; 360,000 compounds, 0.18% hits; activation, % at 2 µM; P34981; also: 0% is about no effect
Target sequence (P34981 whole entry, looked up): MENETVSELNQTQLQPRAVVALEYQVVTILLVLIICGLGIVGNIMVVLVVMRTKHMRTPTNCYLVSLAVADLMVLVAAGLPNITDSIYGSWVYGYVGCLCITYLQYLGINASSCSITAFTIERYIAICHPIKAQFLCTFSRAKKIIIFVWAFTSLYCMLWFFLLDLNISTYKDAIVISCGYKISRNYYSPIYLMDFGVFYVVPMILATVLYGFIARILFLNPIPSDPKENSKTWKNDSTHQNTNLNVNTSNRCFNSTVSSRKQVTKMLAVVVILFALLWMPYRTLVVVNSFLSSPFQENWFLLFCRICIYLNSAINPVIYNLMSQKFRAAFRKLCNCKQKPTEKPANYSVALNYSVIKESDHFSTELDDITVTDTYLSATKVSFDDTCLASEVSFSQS
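TRHR-expressing cells loaded with fluo-8 calcium dye; 23 nL library compound pin-transferred, kinetic FDSS fluorescence (Ex 480/Em 530) recorded about 180 s for agonist-induced calcium release, before a 10 nM TRH EC20 addition for potentiator mode.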
D1 potentiator: human D1 dopamine receptor positive modulation; HEK293 TREx D1 cells, calcium flux, dopamine EC20 potentiation; potentiation, % at 10 µM; 360,000 compounds, 0.036% hits; in the data active = potentiation above about 30%; also: 0% is about no effect
D1 agonist: activates the human D1 dopamine receptor; P21728; HEK293 T-REx D1 cells, calcium flux, agonist mode; activation, % at 2 µM; 360,000 compounds, 1% hits; AID 504660; also: 0% is about no effect
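Inducible HEK293 T-REx D1 cells, force-coupled to calcium signalling, were plated at 4000 cells/well with tetracycline and held overnight at 30 C. After no-wash calcium dye loading, compound-evoked calcium rise over 180 s flagged agonists.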
Glioma ERSR ind: ER stress response induction in glioma | U87-MG GRP78 promoter luciferase reporter, 16 h | Potency, µM, inactives show top-dose activation, actives largely listed as activators | 420,000 compounds, 0.02% hits; active = well fitted activation curve with a large enough effect; also: potency is read from the fitted curve at half-maximal effect; series mostly up to about 76 µM; % of control where 0% means no effect; nearly all actives have a fitted effect of over 35% in size
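Stably transfected U87-MG human glioma cells carrying a GRP78-based luminescent sensor were seeded at 1000 cells/well, pin-dosed with compounds and incubated 16 h. Luciferase reagent was then added, and end-point luminescence was read after 10 min at room temperature.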
D1 antagonist: antagonists of human D1 dopamine receptor. HEK293 TREx D1 cells, calcium flux, dopamine EC80; active compounds read low. activity change, negative = inhibition, % at 10 µM. 360,000 compounds, 3.2% hits. AID 504652; in the data active = activity change below about -30%; also: % is scaled to controls: 0 for no effect and ±100 for the full control effect
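Cells carrying a force-coupled, tetracycline-inducible human D1 receptor report calcium flux. Each well gets a 10 s baseline, compound with 180 s monitoring, then an EC80 dopamine stimulus with a second 180 s kinetic read.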
TRHR enhancer: allosteric enhancers of human TRH receptor. P34981. TRHR cells, fluo-8 calcium fluorescence, EC20 TRH enhancement. enhancement, % at 2 µM. 360,000 compounds, 0.66% hits. AID 493056; in the data active = enhancement above about 30%; also: 0% is about no effect
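TRHR-expressing cells loaded with fluo-8 calcium dye were read kinetically (ex 480/em 530) during compound addition, then stimulated with an EC20 of TRH (10 nM final). Enhancement of the Gq-mediated intracellular calcium response was scored.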
The depositor's hits bear a star; x = not tested or not shown. Only some compounds are listed: those with a hit (about 4% of all), similar ones and a draw of the others. Rule as the data show it, unless noted: active = activation above about 30%; inactive = the rest.

SMILES | TRHR ag | D1 potentiator | D1 agonist | Glioma ERSR ind | D1 antagonist | TRHR enhancer
COC(=O)C1(C)NC(c2ccc(O)cc2)C2C(=O)N(c3ccc(C)cc3)C(=O)C21 (configuration not stated) | 0.5 | -5.9 | 3.3 | -3.3% | -42.2* | 6.9
COc1cc2c(cc1OC)CN(CC(O)c1ccccc1)CC2 (configuration not stated) | 1.2 | x | 9.0 | 0.9% | 5.5 | 8.3
CN1CCN(CCCNC(=O)c2cc3c(=O)n(C)c4ccccc4c3s2)CC1 | 0.1 | -5.7 | 0.4 | -5.2% | -4.0 | 2.0
Cc1c(Cl)ccc2c(C(=O)Nc3cc(C(C)(C)C)on3)cc(-c3ccccn3)nc12 | -0.7 | 11.4 | -0.2 | -6.6% | 8.1 | 5.2
COc1cc(Cl)ccc1OCc1cc(C(=O)N2C[C@H]3CC[C@H]2C3)no1 | -1.1 | -14.1 | 3.5 | 1.6% | -6.1 | -3.9
O=C(O)/C=C\C(=O)Nc1ccc(Oc2ccc(Br)cc2)cc1 | 0.7 | -3.5 | -0.9 | 3.1% | -30.6* | 0.1
O=C(C[n+]1cccc2cccc(O)c21)c1ccc2ccccc2c1 | x | x | x | -3.4% | x | x
CC1CC(C#N)N(N(C)C)C1=C(C#N)C#N (configuration not stated) | 0.0 | -7.3 | 2.8 | -4.7% | -6.0 | -1.9
CC(C)(C)/C(Cn1cncn1)=N\OC(=O)Nc1ccc(Cl)cc1 | -0.3 | -6.7 | 4.6 | 0.1% | -54.7* | -4.9
Cc1cc(C)c(NC(=O)Cn2c([N+](=O)[O-])cnc2C)c(C)c1 | -0.5 | -6.7 | 3.1 | -3.6% | -45.5* | 6.6
COc1cc(C2CC(=O)Nc3c2c(=O)[nH]c2nc4ccccc4n32)ccc1O (configuration not stated) | -2.5 | -4.5 | 0.1 | -2.6% | -48.8* | 0.4
O=C(C1=C[C@H](c2ccccc2)C[C@H](OCCCCO)O1)N1CCOCC1 | -0.1 | -1.3 | 4.9 | -1.1% | -40.0* | -3.1
C=CCNC(=O)COC(=O)c1ccc(Sc2nncn2C)c([N+](=O)[O-])c1 | 0.4 | 2.2 | 0.1 | 3.8% | -32.1* | 4.7
O=[N+]([O-])c1ccccc1N/N=C/c1ccccc1 | -0.1 | 4.0 | 1.3 | 4.1% | -13.2 | 0.3
NS(=O)(=O)c1ccc(CNC(=O)c2ccncc2)cc1 | -0.3 | -0.7 | 0.4 | 0.4% | 14.0 | 3.2
COc1ccccc1NC(=O)/C(=C\c1cccnc1)NC(=O)c1ccc(C)cc1 | 0.3 | 2.9 | 1.5 | -2.7% | -32.0* | -2.2
COc1cc(OC)c(NS(=O)(=O)c2ccc3c(c2)NC(=O)CCS3)cc1Cl | -0.9 | 1.9 | 14.7 | -3.5% | -38.2* | 8.3
COc1cccc(NC(=S)N2CCCC2c2ccc(OC)c(OC)c2)c1 (configuration not stated) | -0.8 | -5.2 | -0.9 | 6.6% | -60.6* | 5.5
Cc1ccc(C)c(N2CCN(CCCNC(=O)c3nnc(Cc4ccc(F)cc4Cl)o3)CC2)c1 | -0.3 | -4.1 | 17.3 | -4.9% | -22.8 | -1.3
CC(C)Cc1ccc(/C(=N/O)C(=O)O)s1 | -0.3 | 3.2 | 2.0 | -2.4% | 27.0 | 1.5
Cc1ccc(Nc2c(-c3ccc(N(C)C)cc3)nc3ccccn23)cc1 | -1.2 | -5.2 | 1.9 | -1.6% | -30.2* | 0.0
COc1cc(CC(=O)OCC(=O)Nc2sccc2C(N)=O)cc(OC)c1OC | 0.8 | -0.8 | 11.0 | -1.6% | -27.1 | -3.1
Cc1ccc2nc(-c3ccc(NC(=O)COC(=O)c4ccc(Br)o4)cc3)sc2c1 | 0.5 | 45.9* | 3.6 | -6.9% | -6.6 | 4.5
CCN(CC)Cc1c(O)ccc2c1O/C(=C\C=C\c1ccccc1)C2=O | 13.5 | 0.2 | 48.8* | 14.7% | 8.4 | 1.5
COc1ccc(C(CCN2CCOCC2)c2c(O)cc(OC)cc2OC)cc1 (configuration not stated) | 0.4 | -9.6 | 4.9 | -4.4% | 8.2 | -1.8
COc1ccc(-c2ncc(CN3CCC(CO)(Cc4cccc(OC)c4)CC3)cn2)cc1 | 0.8 | 5.5 | 39.4* | 1.5% | -1.0 | -1.8
O=C(COC(=O)CC1CCCC1)Nc1cccc(F)c1 | 0.3 | 1.6 | 0.5 | -3.2% | -30.6* | -0.6
C#CCOCCOCCOCCNc1nc(N2CCN(C(=O)CCCCCCCCCCNC(=O)Cn3cc(C[C@@H](C)O)nn3)CC2)nc(N2CCN(C(=O)CCCCCCCCCCNC(=O)[C@H](CCCCN)n3cc(CCCC(=O)O)nn3)CC2)n1 | 1.2 | -1.1 | 9.0 | -2.1% | -1.1 | 12.6
